Assay [1] is described as follows: ATG_PXRE_CIS: Attagene CIS-FACTORIAL HepG2 Assay for human Pregnane X Receptor Element (PXRE) (AID 2282957). The following applies: HepG2 Attagene CIS-FACTORIAL PXRE reporter, mRNA; actives raise or lower the signal. The gist of the method:
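Transfect HepG2 with MRTUs (cis promoter elements); dose chemical, incubate 24 h; isolate RNA, RT with oligo(dT), PCR, 6-FAM label, HpaI cut, CE. Gain/loss fit vs DMSO.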

Assay [2] can be described thus: ATG_RORE_CIS: Attagene CIS-FACTORIAL HepG2 Assay for human RAR-related Orphan Receptor Element (RORE) (AID 2282959). The settings on record: HepG2 Attagene cis-factorial RORE reporter, mRNA; actives raise or lower the signal. The gist of the method:
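Transient MRTU transfection of human HepG2 liver cells (FuGene 6); 24 h compound exposure; TriZol RNA, oligo(dT) RT, PCR, FAM labeling, HpaI cut, CE fragment analysis. DMSO = negative control/baseline.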

A short description of assay [3]: ATG_Sox_CIS: Attagene CIS-FACTORIAL HepG2 Assay for human SRY-box transcription factor (SOX) (AID 2282960). The settings on record: HepG2 Attagene cis-factorial SOX reporter, mRNA; actives raise or lower the signal. The gist of the method:
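Endogenous factor activity in human liver HepG2 cells carrying transfected cis-regulated reporter units. RNA taken 24 h post-dose, reverse-transcribed, PCR-amplified and sized by capillary electrophoresis. Gain or loss of signal fitted relative to DMSO.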

Assay [4] can be described thus: ATG_SREBP_CIS: Attagene CIS-FACTORIAL HepG2 Assay for human Sterol Regulatory Element Binding (SREBP) (AID 2282962). The settings on record: HepG2 Attagene cis-factorial SREBP reporter, mRNA; actives raise or lower the signal. The gist of the method:
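HepG2 cells transiently transfected with multiplexed cis-element reporter units report endogenous transcription factor activity. After 24 h of chemical exposure, reporter mRNA was quantified by RT-PCR, 6-FAM labelling, HpaI digestion and capillary electrophoresis; bidirectional fits used DMSO as baseline.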

The target in assay [5] is Signal transducer and activator of transcription 3 (Homo sapiens) (UniProt P40763). Nature of the assay: ATG_STAT3_CIS: Attagene CIS-FACTORIAL HepG2 Assay for human Signal Transducer and Activator of Transcription 3 (STAT3) (AID 2282963). The following applies: HepG2, Attagene cis-factorial STAT3 reporter transcription; actives raise or lower the signal. The gist of the method:
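After a 24 h compound incubation, total RNA from MRTU-transfected HepG2 cells was converted to cDNA and reporter sequences PCR-amplified, labelled and profiled by capillary electrophoresis. Gain and loss of signal were referenced to DMSO.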

A short description of assay [6]: ATG_TA_CIS: Attagene CIS-FACTORIAL HepG2 Assay for human TA Basal Promoter (AID 2282964). The following applies: HepG2 Attagene CIS-factorial TA basal promoter reporter; actives raise or lower the signal. The gist of the method: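 Multiplexed mRNA reporter assay, HepG2, 24 h. Reporter cDNA amplified, 6-FAM primer-extended, HpaI-cut, CE-sized; DMSO = negative control and baseline.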

A short description of assay [7]: ATG_TAL_CIS: Attagene CIS-FACTORIAL HepG2 Assay for human TAL Basal Promoter (AID 2282966).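 Further: background control endpoint measuring basal TAL promoter reporter mRNA not a specific factor.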 The settings on record: HepG2 Attagene cis-factorial TAL promoter reporter; actives raise or lower the signal. The gist of the method:
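Fluorescence of labelled reporter cDNA fragments, resolved by capillary electrophoresis, gave the readout. Human HepG2 liver cells carried transiently transfected cis-element reporter units and were treated for 24 hours; activity was fitted bidirectionally against DMSO.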

Assay [8] in a line: ATG_TCF_b_cat_CIS: Attagene CIS-FACTORIAL HepG2 Assay for human T-Cell-Factor with beta-catenin (TCF/b-cat) (AID 2282965). The settings on record: HepG2 TCF/beta-catenin cis-reporter transcription, actives raise or lower the signal. The gist of the method:
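Endogenous transcription factor activity is captured through cis-promoter reporter constructs transiently introduced into human HepG2 liver cells. Induced reporter mRNA is measured after 24 h and fitted bidirectionally relative to DMSO.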

Assay [9] deals with Transcription factor Sp1 (Homo sapiens) (UniProt P08047). Nature of the assay: ATG_Sp1_CIS: Attagene CIS-FACTORIAL HepG2 Assay for human Specificity Protein 1 (Sp1) (AID 2282961). The settings on record: HepG2 Sp1 cis-reporter transcription, actives raise or lower the signal. The gist of the method: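 Transient MRTU-transfected HepG2, 24 h compound exposure. Total RNA → oligo(dT) RT → PCR of reporter → 6-FAM primer extension → HpaI digest → CE. Endpoint fitted both directions vs DMSO.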

Activity calls are given as the source filed them. How the source made its calls: active means hit-call score of the fitted dose curve at least 0.9, where 1 is the maximum; inactive means score below 0.9.

By AC50 is commonly meant the midpoint of the concentration-response curve, whichever way the signal moves.

Sequence of Signal transducer and activator of transcription 3 (Homo sapiens) (P40763 whole entry, looked up): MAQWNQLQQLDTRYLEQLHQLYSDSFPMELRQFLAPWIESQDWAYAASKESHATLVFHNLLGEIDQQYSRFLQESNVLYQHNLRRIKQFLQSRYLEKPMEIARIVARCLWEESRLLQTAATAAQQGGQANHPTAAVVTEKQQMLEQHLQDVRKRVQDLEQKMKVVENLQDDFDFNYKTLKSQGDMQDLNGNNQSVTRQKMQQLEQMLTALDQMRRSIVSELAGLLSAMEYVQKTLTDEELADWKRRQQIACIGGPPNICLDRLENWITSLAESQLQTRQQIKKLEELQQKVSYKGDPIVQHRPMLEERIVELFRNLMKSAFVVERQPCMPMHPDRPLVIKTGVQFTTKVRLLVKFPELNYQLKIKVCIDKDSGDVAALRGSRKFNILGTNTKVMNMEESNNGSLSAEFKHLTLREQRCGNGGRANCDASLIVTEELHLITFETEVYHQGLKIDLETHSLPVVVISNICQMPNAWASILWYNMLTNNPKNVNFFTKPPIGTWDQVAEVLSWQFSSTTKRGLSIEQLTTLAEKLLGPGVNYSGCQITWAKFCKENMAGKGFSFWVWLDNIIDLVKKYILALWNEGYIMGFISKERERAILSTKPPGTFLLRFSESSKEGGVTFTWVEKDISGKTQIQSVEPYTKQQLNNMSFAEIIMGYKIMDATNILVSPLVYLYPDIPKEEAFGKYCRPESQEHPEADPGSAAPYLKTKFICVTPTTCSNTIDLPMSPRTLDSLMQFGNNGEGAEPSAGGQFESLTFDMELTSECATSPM
Sequence of Transcription factor Sp1 (Homo sapiens) (P08047 whole entry, looked up): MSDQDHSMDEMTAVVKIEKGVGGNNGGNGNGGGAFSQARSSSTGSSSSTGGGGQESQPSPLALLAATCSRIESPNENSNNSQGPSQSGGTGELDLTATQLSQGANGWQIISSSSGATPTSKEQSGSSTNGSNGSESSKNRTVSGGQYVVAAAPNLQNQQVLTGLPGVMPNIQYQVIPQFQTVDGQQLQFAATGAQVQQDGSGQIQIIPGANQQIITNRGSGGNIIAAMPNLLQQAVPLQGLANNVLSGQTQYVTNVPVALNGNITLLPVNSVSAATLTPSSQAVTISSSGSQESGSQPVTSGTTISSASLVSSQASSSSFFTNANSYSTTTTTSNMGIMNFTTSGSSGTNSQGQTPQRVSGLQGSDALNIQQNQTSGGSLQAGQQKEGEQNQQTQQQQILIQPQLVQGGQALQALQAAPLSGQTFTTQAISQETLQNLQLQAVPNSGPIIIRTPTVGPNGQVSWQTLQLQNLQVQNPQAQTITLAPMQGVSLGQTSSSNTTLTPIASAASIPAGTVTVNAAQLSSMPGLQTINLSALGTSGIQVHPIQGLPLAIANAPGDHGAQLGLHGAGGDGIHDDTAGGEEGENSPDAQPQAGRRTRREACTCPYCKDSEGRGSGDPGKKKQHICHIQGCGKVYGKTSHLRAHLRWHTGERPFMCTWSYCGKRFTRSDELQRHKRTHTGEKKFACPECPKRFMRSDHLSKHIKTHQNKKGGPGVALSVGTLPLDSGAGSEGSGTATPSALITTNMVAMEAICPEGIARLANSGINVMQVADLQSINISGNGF

Consider `CCOCCOCCO`, for which the compound was called inactive in assay [1], in assay [2], in [3], in assay [4], in assay [5] and in [6]. In addition, the result in [7] was inactive.
`C#CC(O)C(CC)CCCC` (stereo not given): the AC50 in assay [1] was 15 µM (active); in assay [8], 67.9 µM (active). Further, the result in assay [2], in assay [3], in assay [4], in assay [5], in [6] and in assay [7] was inactive.
On to `Cc1ccc(C(C)(C)C)c(O)c1`, for which the concentration at half-maximal activity (AC50) in [1] was 25 µM (active); in [3], 154 µM (active); in assay [4] it was 161 µM (active); in assay [8], 161 µM (active). Besides, the result in [2], in assay [5], in [6] and in [7] was inactive.
Regarding `O=C1CCCCC1`, the compound was called inactive in assay [1], in assay [2], in assay [3], in assay [4], in assay [5] and in assay [6]. Further, the compound was classed as inactive in assay [8] and in assay [7].
Consider `CC(C)c1cccc(C(C)C)c1NC(=O)NS(=O)(=O)c1cc(C(C)(C)O)co1`, for which the concentration at half-maximal activity (AC50) in [1] was 16.7 µM (active). Moreover, the compound was called inactive in [2], in [3], in [4], in [5], in assay [6] and in [8]. In assay [7], the result was inactive.
With `COC(=O)[C@H]1[C@H]2C[C@@H]3c4[nH]c5cc(OC)ccc5c4CCN3C[C@H]2C[C@@H](OC(=O)c2cc(OC)c(OC)c(OC)c2)[C@@H]1OC`, the compound was called inactive in assay [2], in [3], in [5], in assay [6] and in assay [7]. Also, in [4], the concentration at half-maximal activity (AC50) is 3.96 µM (active).
For `CN(C)C(=O)NC1(c2ccccc2)CCN(CC[C@@]2(c3ccc(F)c(F)c3)CN(C(=O)c3ccccc3)CCO2)CC1`, the AC50 was 2.43 µM (active) in [1], 26.8 µM (active) in assay [4] and 100 µM (active) in assay [8]. The outcome in assay [3], in assay [5], in assay [6] and in assay [7] was inactive.
As for `CCCCOC(=O)CCCCC(=O)OCCCC`, the outcome in assay [1], in [2], in [3], in assay [4], in assay [5] and in [6] was inactive. For the same compound, the compound was called inactive in assay [7].
On to `CC(COCC(C)OC(=O)c1ccccc1)OC(=O)c1ccccc1` (stereo not given), for which the half-maximal activity concentration (AC50) in [1] is 35.3 µM (active). In addition, the result in [2], in assay [3], in [4], in assay [5], in [6] and in assay [8] was inactive. Further, the result in [7] was inactive.
On to `O=C(N[C@@H](c1ccccc1)[C@@H]1CCCCN1)c1cccc(C(F)(F)F)c1Cl`, for which the AC50 in assay [1] was 8.23 µM (active); in assay [3], 33 µM (active); in assay [4], 8.09 µM (active). Further, the call in assay [2], in assay [5], in assay [6] and in [7] was inactive.
As for `Cc1ccc(-c2cc(C(F)(F)F)nn2-c2ccc(S(N)(=O)=O)cc2)cc1`, the half-maximal activity concentration (AC50) in assay [1] was 2.58 µM (active). Also, the result in assay [3], in assay [4], in assay [5], in assay [6] and in assay [7] was inactive.
On to `CCCCCCCCCCCCCCOS(=O)(=O)O`, for which the outcome in assay [1], in [3], in [9], in assay [4], in [5] and in assay [6] was inactive. For the same compound, the call in assay [8] and in [7] was inactive.
On to `Cc1cc(Cc2ccc(N)c(C)c2)ccc1N`, for which the compound was called inactive in assay [1], in assay [2], in assay [3], in [5], in assay [6] and in assay [8]. The call in assay [7] was inactive. Further, the concentration at half-maximal activity (AC50) in assay [4] is 12.9 µM (active).
Regarding `CC(=O)O`, the compound was classed as inactive in assay [1], in [3], in assay [9], in [4], in [5] and in assay [6]. Also, the compound was classed as inactive in [8] and in [7].
As to `COc1ccc(OC(F)(F)F)cc1CN[C@H]1CCCN[C@H]1c1ccccc1`, the concentration at half-maximal activity (AC50) is 1.85 µM (active) in assay [1] and 19.4 µM (active) in assay [4]. Further, the compound was classed as inactive in assay [2], in [3], in [5], in assay [6] and in [7].
For `O=C1NC(=O)C(c2ccccc2)(c2ccccc2)N1`, the result in [1], in assay [2], in assay [3], in [4], in [5] and in assay [6] was inactive. In addition, the compound was classed as inactive in assay [8] and in assay [7].
Regarding `O=C1OC(c2ccc(O)cc2)(c2ccc(O)cc2)c2ccccc21`, the result in assay [1], in [3] and in assay [5] was inactive. Also, the half-maximal activity concentration (AC50) was 26.7 µM (active) in assay [2], 27.6 µM (active) in assay [4], 27.7 µM (active) in assay [6] and 46.8 µM (active) in [7].
As for `Nc1nc(Cl)nc2c1ncn2[C@H]1C[C@H](O)[C@@H](CO)O1`, the compound was called inactive in [1], in [2], in assay [3], in [4], in [5] and in assay [6]. For the same compound, in [7], the compound was classed as inactive.
Take `NCCOCCOCCN`: the compound was classed as inactive in [1], in assay [2], in assay [3], in [4], in [5] and in assay [6]. The call in [8] and in assay [7] was inactive.
On to `N[C@@H](Cc1c[nH]c2ccccc12)C(=O)O`, for which the outcome in assay [1], in [2], in assay [3], in assay [4], in assay [5] and in [6] was inactive. For the same compound, in assay [7], the call was inactive.
Turning to `O=C1O[C@H]([C@H](O)CO)C(O)=C1O`, the call in [1], in assay [2], in [3], in assay [4], in [5] and in assay [6] was inactive. Besides, the outcome in assay [8] and in assay [7] was inactive.
As for `NC1CCCCC1`, the compound was classed as inactive in assay [1], in [2], in [3], in assay [4], in assay [5] and in assay [6]. Moreover, the compound was classed as inactive in assay [8] and in assay [7].
Consider `CC1=C(C)S(=O)(=O)CCS1(=O)=O`, for which the compound was called inactive in assay [1], in assay [2], in assay [3], in assay [4], in [5] and in [6]. Besides, in assay [7], the compound was called inactive.
`CC(=O)S[C@H](C(=O)N[C@H]1Cc2ccccc2[C@H]2CCC[C@@H](C(=O)O)N2C1=O)C(C)C`: in assay [1], the concentration at half-maximal activity (AC50) is 40.9 µM (active). The outcome in [2], in [3], in assay [4], in assay [5], in [6] and in assay [7] was inactive.
Regarding `Cc1c(C)c2c(c(C)c1O)CCC(C)(COc1ccc(CC3SC(=O)NC3=O)cc1)O2` (stereo not given), the AC50 is 2.01 µM (active) in assay [1], 1.6 µM (active) in assay [4] and 18.5 µM (active) in [8]. The compound was called inactive in assay [3], in assay [5], in [6] and in assay [7].

These data come from PubChem BioAssay (EPA / NIEHS).
